# Measurements published in PubChem BioAssay (NCATS).
# Unmarked numbers belong to inactive results. Inconclusive results are not listed. A call without a number means that no potency is given here. Active and inactive are the calls of the source. Unless noted, calls follow the shape of the dose curve; as a rule, active = well fitted curve in the direction sought with a large enough effect; inconclusive = small, poorly fitted or top-dose-only effect, or another doubt; inactive = no such curve, though single readings can be large; an effect the other way counts as inactive or inconclusive.
# Legend:
# [1] = test system: PA-1; experiment: Primary qHTS to identify gynecologic anti-cancer compounds using libraries of approved drugs and bioactive compounds (AID 1345084); details: Gynecologic cancer cell panel viability, ATPlite luminescence, 48 h; series mostly up to 57.5 µM; also: nearly all actives have a fitted effect of over 55% in size; also: potency is read from the fitted curve at half-maximal effect
# Method in brief: (§1)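 Luminescence from the ATPlite ATP-monitoring reagent indicates viable cell number; lower signal means cytotoxicity. Cells received compound 16 h after seeding and were exposed for 48 h across five concentrations.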
# [2] = test system: SKOV3; experiment: as above; details: Gynecologic cancer cell panel viability, ATPlite luminescence, 48 h; series mostly up to 57.5 µM
# Method in brief: as §1
# [3] = test system: Tov-21-G; experiment: as above; details: Gynecologic cancer cell panel viability, ATPlite luminescence, 48 h; series mostly up to 57.5 µM
# Method in brief: as §1
# [4] = test system: Tov112D; experiment: as above; details: Gynecologic cancer cell panel viability, ATPlite luminescence, 48 h; series mostly up to 57.5 µM
# Method in brief: as §1
# [5] = Drug repurposing screens with cells derived from glioblastoma tumor samples (AID 1345199); details: GBM patient neurospheres viability, ATP luminescence, 48 h; also: nearly all actives have a fitted effect of over 40% in size; also: potency is read from the fitted curve at half-maximal effect
# Method in brief: (§2)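 Primary testing used CD133+ neurospheres from four GBM patients, seven concentrations, 48 h exposure and ATP-based viability; confirmation added three slower-growing patient lines.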
# [6] = test system: astro; experiment: as above; details: viability, ATP luminescence, 48 h; series mostly up to 45.9 µM
# Method in brief: as §2
# [7] = qHTS assay for small molecule activators of the human pregnane X receptor (PXR) signaling pathway (AID 720659; call rule not given here)
# [8] = target: Nuclear receptor subfamily 1 group I member 2 (Rattus norvegicus) (UniProt Q9R1A7); experiment: qHTS assay for small molecule activators of the rat pregnane X receptor (rPXR) signaling pathway (AID 651751; call rule not given here); details: rPXR reporter cells, luciferase (One-Glo), 24 h
# Sequence of Nuclear receptor subfamily 1 group I member 2 (Rattus norvegicus) (Q9R1A7 whole entry, looked up): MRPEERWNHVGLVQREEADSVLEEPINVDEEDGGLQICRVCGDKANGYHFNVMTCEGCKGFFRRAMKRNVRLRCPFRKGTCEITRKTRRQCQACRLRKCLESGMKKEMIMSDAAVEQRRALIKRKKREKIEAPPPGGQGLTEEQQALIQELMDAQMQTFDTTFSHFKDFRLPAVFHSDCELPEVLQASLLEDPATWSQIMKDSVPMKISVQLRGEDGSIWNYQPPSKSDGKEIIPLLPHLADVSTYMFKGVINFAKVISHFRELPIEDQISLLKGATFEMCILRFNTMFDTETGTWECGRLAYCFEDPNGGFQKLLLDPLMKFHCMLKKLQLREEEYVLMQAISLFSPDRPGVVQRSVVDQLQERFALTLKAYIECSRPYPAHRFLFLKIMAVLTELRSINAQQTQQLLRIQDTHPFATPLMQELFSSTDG
# [9] = at 45.9 µM (top of the series), tumour line B
# [10] = at 45.9 µM (top of the series), tumour line D
# [11] = at 46.1 µM (top of the series), tumour line C
smiles,measurement,setting,value
COc1cc(C(=O)O[C@H]2[C@@H]3C=CO[C@@H](O[C@@H]4O[C@H](CO)[C@@H](O)[C@H](O)[C@H]4O)[C@@H]3[C@@]3(CO)O[C@@H]23)ccc1O,Potency,[1],inactive
same,Potency,[2],inactive
same,Potency,[3],inactive
same,Potency,[4],inactive
COC1CC(OC2CCC3(C)C(=CCC4C3CCC3(C)C(C(C)OC5OC(COC6OC(CO)C(O)C(O)C6O)C(O)C(O)C5O)CCC43O)C2)OC(C)C1OC1OC(C)C(O)C(OC)C1O (stereo not given),"activity change, negative = cytotoxicity",[1],2.38% [at 11.6 µM]
same,"activity change, negative = cytotoxicity",[2],25.2% [at 11.6 µM]
same,"activity change, negative = cytotoxicity",[3],6.16% [at 11.6 µM]
same,"activity change, negative = cytotoxicity",[4],-0.166% [at 11.6 µM]
C[C@@](O)(COc1ccc(C#N)cc1)C(=O)Nc1ccc(C#N)c(C(F)(F)F)c1,Potency,[1],inactive
same,Potency,[2],inactive
same,Potency,[3],inactive
same,Potency,[4],inactive
CC1=CC2/C=C(\C)CCC(O)C3OC(C)(C)OC3CC(=O)OC23C(=O)NC(CC(C)C)C3C1C (stereo not given),Potency,[1],inactive
same,Potency,[2],inactive
same,Potency,[3],inactive
same,Potency,[4],inactive
CCOc1ccc2c3c1O[C@H]1[C@@H](O)C=C[C@H]4[C@@H](C2)N(C)CC[C@@]341,"activity, negative = cell killing",[5]; [9],-22.9%
C[C@@]12C[C@@H](c3ccoc3)OC(=O)C1CC[C@]1(C)[C@H]2[C@H]2C=C[C@]1(O)C(=O)O2 (stereo not given in full),Potency,[1],inactive
same,Potency,[2],inactive
same,Potency,[3],inactive
same,Potency,[4],inactive
CCC1NC(=O)C2C(Cl)C(Cl)CN2C(=O)C(C(C)O)NC(=O)CC(c2ccccc2)NC(=O)C(CO)NC1=O (stereo not given),Potency,[1],inactive
same,Potency,[3],inactive
same,Potency,[4],inactive
CN1C(=O)c2ccccc2NC(=O)[C@]12O[C@@H]2c1ccccc1,Potency,[2],inactive
same,Potency,[3],inactive
same,Potency,[4],inactive
CCN1C[C@]2(COC(=O)c3ccccc3N3C(=O)C[C@H](C)C3=O)CC[C@H](OC)[C@@]34[C@@H]5C[C@H]6[C@H](OC)[C@@H]5[C@](O)(C[C@@H]6OC)[C@](O)([C@@H](OC)[C@H]23)[C@@H]14,Potency,[1],inactive
same,Potency,[2],inactive
same,Potency,[3],inactive
same,Potency,[4],inactive
C=C[C@H]1CN2CC[C@H]1C[C@@H]2[C@@H](O)c1ccnc2ccccc12,Potency,[1],inactive
same,Potency,[2],inactive
same,Potency,[3],inactive
same,Potency,[4],inactive
same,"activity, negative = cell killing",[5]; [9],-7.16%
same,"activity, negative = cell killing",[5]; [10],-9.4%
same,"activity, negative = cell killing",[5]; [11],15.7%
same,Potency,[5]; tumour line A,17.8 µM (active)
same,Potency,[6],inactive
COC1CC(O[C@H]2CC[C@]3(C=O)C4CC[C@]5(C)[C@@H](C6=CC(=O)OC6)CC[C@]5(O)[C@@H]4CC[C@]3(O)C2)OC(C)C1O[C@@H]1O[C@H](CO)[C@@H](O)[C@H](O)[C@H]1O (stereo not given in full),Potency,[1],0.316 µM (active)
same,Potency,[2],0.447 µM (active)
same,Potency,[3],0.141 µM (active)
same,Potency,[4],0.1 µM (active)
Cc1c(Cl)cccc1S(=O)(=O)Nc1nc(CC(=O)N2CCN(C)CC2)cs1,Potency,[1],inactive
same,Potency,[3],inactive
same,Potency,[4],inactive
COC1=CC(=O)O[C@@H](/C=C/c2ccccc2)C1,Potency,[1],inactive
same,Potency,[2],inactive
same,Potency,[3],inactive
same,Potency,[4],inactive
same,outcome,[7],inactive
Cc1cccc(NC(=O)N[C@@H]2N=C(c3ccccc3)c3ccccc3N(C)C2=O)c1,Potency,[1],inactive
same,Potency,[3],inactive
same,Potency,[4],inactive
C[CH2][Hg][S]c1ccccc1C(=O)O,Potency,[3],35.5 µM (active)
same,Potency,[6],1.58 µM (active)
COC(=O)C1(C)CCC(=O)C2(C)c3c(O)cc(C(C)C)cc3C(O)C(OC(C)=O)C12 (stereo not given),Potency,[1],inactive
same,Potency,[2],inactive
same,Potency,[3],inactive
same,Potency,[4],inactive
O=C(O)c1ccnc2cc(C(OCCN3CCCCC3)c3ccccc3Cl)[nH]c12 (stereo not given),Potency,[1],inactive
same,Potency,[3],inactive
same,Potency,[4],inactive
CC(C)(O)[C@H]1O[C@H]2CC[C@@]3(C)[C@@](O)(CC[C@H]4Cc5c([nH]c6ccccc56)[C@@]43C)C2=CC1=O,Potency,[1],inactive
same,Potency,[2],inactive
same,Potency,[3],inactive
same,Potency,[4],inactive
O=C1C[C@@H]2OCC=C3CN4CC[C@]56c7ccccc7N1[C@H]5[C@H]2[C@H]3C[C@H]46,Potency,[1],inactive
same,Potency,[2],inactive
same,Potency,[3],inactive
same,Potency,[4],inactive
same,"activity, negative = cell killing",[5]; [9],-6.57%
same,"activity, negative = cell killing",[5]; [10],-6.6%
same,"activity, negative = cell killing",[5]; [11],6.33%
same,Potency,[5]; tumour line A,12.6 µM (active)
same,Potency,[6],inactive
same,max response,[8],0.534%
C[C@@H]1C(=O)O[C@H]2[C@H](O)[C@@]34[C@@H]5OC(=O)[C@@]3(O[C@@H]3OC(=O)[C@@H](O)[C@@]34[C@H](C(C)(C)C)[C@H]5O)[C@@]12O,Potency,[1],inactive
same,Potency,[2],inactive
same,Potency,[3],inactive
same,Potency,[4],inactive
CC(=O)[C@H]1CC[C@H]2[C@@H]3CC[C@@H]4C[C@H](O)CC[C@]4(C)[C@H]3CC[C@]12C,"activity, negative = cell killing",[5]; [9],-17.7%
same,Potency,[5]; tumour line D,17.8 µM (active)
CC(C)[C@@H](CN1CC[C@@](C)(c2cccc(O)c2)[C@@H](C)C1)NC(=O)[C@H]1Cc2ccc(O)cc2CN1,Potency,[1],inactive
same,Potency,[3],inactive
same,Potency,[4],inactive
N#CC(C#N)=Cc1cc(O)c(O)c(O)c1,"activity, negative = cell killing",[5]; [9],-27.1%
same,Potency,[5]; tumour line D,12.6 µM (active)
COc1cc(C)[nH]c(=O)c1CNC(=O)c1c(C)n([C@H](C)C2CCOCC2)c2ccccc12,Potency,[1],inactive
same,Potency,[3],inactive
same,Potency,[4],inactive
CC[C@H]1CN2CC[C@H]1C[C@@H]2[C@@H](O)c1ccnc2ccc(OC)cc12,Potency,[2],inactive
same,Potency,[3],inactive
same,Potency,[4],inactive
